The source of these data is PubChem BioAssay (EPA / NIEHS).

The source made the active and inactive calls. How the source made its calls: active means hit-call score of the fitted dose curve at least 0.9, where 1 is the maximum; inactive means score below 0.9.

Read-out in the test: Transforming growth factor beta 1 (TGFb1), TGFB1 (gene 7040)
Description: BSK_BE3C_TGFb1: BioMAP Diversity Plus: BE3C Assay for Transforming growth factor beta 1 (TGFb1) Biomarker Activity (AID 2283036;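 on outcome: TGF-b1 protein level measured by ELISA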). The conditions noted are these: primary human bronchial epithelial cells; actives raise or lower the signal. In a few lines: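 Read-out: ELISA for TGF-b1 in primary human bronchial epithelial cultures, 24 h post-dose. Bidirectional curve fitting vs DMSO control; gain or loss of signal both scored.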
As to `ClCC(Cl)CCl`, the outcome was inactive.

Take `CCOP(=S)(OCC)SCSP(=S)(OCC)OCC`: the result was inactive.

Turning to `CC(=O)C(Cl)C(=O)N(C)C` (centres undefined), the result was inactive.

Regarding `COc1cc(-c2ccc(N)c(OC)c2)ccc1N`, the outcome was inactive.

With `O=C1C2(Cl)C3(Cl)C4(Cl)C(Cl)(Cl)C5(Cl)C3(Cl)C1(Cl)C5(Cl)C24Cl` (centres undefined), the AC50 (usually the midpoint of the concentration-response curve, whichever way the signal moves) is 5.28 µM (active).

Take `CCOC(=O)/C=C(C)/C=C/C[C@@H](C)CCCC(C)C`: the AC50 was 20 µM (active).

For `CCOP(=S)(OCC)Oc1ccc(S(C)=O)cc1` (centres undefined), the outcome was inactive.

With `ClC1(Cl)C2(Cl)C3(Cl)C4(Cl)C(Cl)(Cl)C5(Cl)C3(Cl)C1(Cl)C5(Cl)C24Cl` (centres undefined), the result was inactive.

With `CCC(=O)C(CC(C)N(C)C)(c1ccccc1)c1ccccc1` (centres undefined), the result was inactive.

Turning to `Cn1sc(Cl)cc1=O`, the result was inactive.

On to `Oc1cccc2cccnc12`, for which the half-maximal activity concentration (AC50) is 5.43 µM (active).

Take `CC(C)(C)c1cc(O)ccc1O`: the outcome was inactive.

With `CCNc1nc(NC(C)(C)C)nc(SC)n1`, the outcome was inactive.

For `CC(C)c1ccc(CO)cc1`, the result was inactive.

`CC(C)(C)CC(C)(C)c1ccc(O)cc1`: the AC50 is 14.7 µM (active).

Take `CCN1CCC2(CC1)COc1cc3c(cc12)N(C(=O)c1ccc(-c2ccc(-c4nnc(C)o4)cc2C)cc1)CC3`: the result was inactive.

For the compound `O=Cc1cccc(Oc2ccccc2)c1`, the outcome was inactive.

For the compound `Cc1ccccc1N`, the outcome was inactive.

For `O=C(O)C(Cl)(Cl)Cl`, the result was inactive.

`O=c1[nH]c(=O)[nH]c(=O)[nH]1`: the outcome was inactive.

Turning to `O=[N+]([O-])c1ccc2c3c(cccc13)CC2`, the outcome was inactive.

With `C=CC(=O)OCCCCCC(C)C`, the outcome was inactive.

Consider `CCC(C)(C)c1ccc(O)c(C(C)(C)CC)c1`, for which the AC50 was 20 µM (active).

Take `CCOP(=S)(OCC)SCCS(=O)(=O)CC`: the outcome was inactive.
